Hits are enriched below; roughly 1.7% of the tested compounds scored in any of these assays.
TAG inh: triacylglycerol accumulation inhibition; H9c2 cells, Nile Red lipid (TAG) fluorescence; cells loaded with 200 µM oleic acid; inhibition, % at 12.5 µM; actives 0.66% (n = 230,000); AID 651582;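 active = pattern-corrected inhibition of lipid staining of at least 50% with the nuclear-stain viability signal not falling by more than 50%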;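 note: 0% = DMSO wells and 100% = triacsin C control wells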
beta cell repl: induces beta-cell replication in MIN6 cells | MIN6 cells proliferation, ATPlite luminescence, 48 h; cells starved in 0.2% serum; 100% = growth in 10% serum | proliferation, % at 10 µM | actives 0.29% (n = 330,000);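 active = compounds whose signal lies at least 3.5 SD above the mean of all wells on their plate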;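 note: 0% = DMSO-treated cells in low-serum medium and 100% = 10% serum control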
CHT allo act: human CHT allosteric activation | B-score at 10 µM | CHT-expressing cells, membrane potential dye, choline EC20; stronger effect = higher value; LV-AA mutant CHT in HEK293 cells | actives 0.49% (n = 310,000);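 active = initial fluorescence not abnormally high and integrated response B-score, plate-corrected, over 3 SD above library mean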
CHT block: human CHT choline transport inhibition. B-score at 10 µM. actives 0.86% (n = 310,000). CHT-expressing cells, membrane potential dye, choline response; stronger effect = lower value;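 active = B-score over 3 SD under the library average, and starting fluorescence ratio not unusually high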;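 note: choline stimulus applied at its EC90 after an EC20 pre-addition; B-score computed on integrated fluorescence ratio after choline addition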
TAG conf: triacylglycerol accumulation inhibition, confirmation; shares compounds with TAG inh; H9c2 lipid accumulation, Nile Red fluorescence; cells loaded with 200 µM oleic acid; inhibition, % at 12.5 µM; actives 71% (n = 990); AID 651629;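 active = mean inhibition across replicates of 40% or more; inactive = mean inhibition below 40%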;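 note: plate controls were DMSO only wells for no effect and Triacsin C treated wells for full effect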
* marks the source's active call; other numbers are inactive results; i = inactive; · = no result given.

SMILES | TAG inh | beta cell repl | CHT allo act | CHT block | TAG conf
COC(=O)C1=C(c2ccc(OCc3ccccc3)cc2)C[C@@H]2CC[C@H]1N2C(=O)NCc1ccc(C(C)(C)C)cc1 | 70* | · | · | · | 75*
CCCCCCC(C)(C)c1ccc([C@@H]2C[C@H](O)CC[C@H]2CCCO)c(O)c1 | 106* | -8 | i | i | 116*
COC(=O)C1=C(c2ccc(OCc3ccccc3)cc2)C[C@@H]2CC[C@H]1N2C(=O)NCc1ccccc1 | -13 | -7 | · | · | ·
O=C(CCc1nnc2ccc(NCc3ccccc3Cl)nn12)N1CCC2(CC1)OCCO2 | · | 3 | i | i | ·
C/C(=N\Nc1ccccc1)c1c(O)n(C)c(=O)n(C)c1=O | · | 0 | i | i | ·

Compound activity as filed in PubChem BioAssay.
